By inhibition is commonly meant the drop in the measured response relative to a control, in per cent.

Each structure is given as a SMILES string. Screen size: about 96,000 compounds; about 19,000 (20%) were called active. The list is a sample of the results. Values without a mark were called inactive.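 How the source made its calls: active means blocking of liver enzyme CYP2C9 beyond about 50% at 5 µM (limit read from the data); inactive means the rest.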

This assay deals with Cytochrome P450 2C9 (Homo sapiens) (UniProt P11712). The experiment in a line: blockers of cytochrome P450 2C9 activity – biochemical, luminescence, ADME assay, primary screen (AID 777). Conditions: CYP2C9 Supersomes, luciferin-H conversion, at 5 µM, hits give high values.
Sequence of Cytochrome P450 2C9 (Homo sapiens) (P11712 whole entry, looked up): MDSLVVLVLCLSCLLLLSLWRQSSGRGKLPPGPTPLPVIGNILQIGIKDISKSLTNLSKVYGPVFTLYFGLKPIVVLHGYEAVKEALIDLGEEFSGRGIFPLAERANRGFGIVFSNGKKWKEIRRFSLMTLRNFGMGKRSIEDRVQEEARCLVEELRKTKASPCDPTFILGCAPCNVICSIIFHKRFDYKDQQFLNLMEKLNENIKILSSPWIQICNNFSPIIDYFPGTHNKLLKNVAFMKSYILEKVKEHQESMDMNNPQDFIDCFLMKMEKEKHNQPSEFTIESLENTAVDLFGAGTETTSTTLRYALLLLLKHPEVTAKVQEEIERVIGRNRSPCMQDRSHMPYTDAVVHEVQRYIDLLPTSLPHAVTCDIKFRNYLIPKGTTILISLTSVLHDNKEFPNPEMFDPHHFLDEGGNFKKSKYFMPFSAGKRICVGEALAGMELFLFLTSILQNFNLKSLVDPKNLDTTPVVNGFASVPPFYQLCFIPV
`CC(C)C(c1nnnn1C1CCCC1)N1CCN(c2ccccc2F)CC1` (stereo unspecified): the inhibition is 8.2%. Next, `Nn1cnnc1N/N=C/c1cc([N+](=O)[O-])c(Cl)cc1Cl`: 16.5%; `Cc1ccc(C2(c3ccc(C)cc3)NC(=O)N(Cc3c(C)noc3C)C2=O)cc1`: 60.8% (active). As for `CCOC(=O)c1nnn(-c2nc(OC)nc(N(C)C)n2)c1-c1ccccc1`, the figure is 6.1%; as for `COc1ccccc1NC(=O)COc1ccc(C(=O)OCC(=O)N(C(C)C)C(C)C)cc1OC`, 37.6%.

As for `Cc1ccc(S(=O)(=O)NCC(=O)N2CCN(c3ccccn3)CC2)cc1`, the inhibition is 5.3%. With `NC(=O)C1CCN(C(=O)c2ccc(C(F)(F)F)cc2)CC1`, the inhibition is -4.8%. Next, `COc1ccc(OC)c(C(=O)c2coc3ccc(OC)cc23)c1`: 68.5% (active); `O=C(O)c1ccc(COc2c(F)c(F)cc(F)c2F)o1`: -9.4%; `Cn1nc([N+](=O)[O-])nc1Sc1ccc(C(C)(C)C)cc1`: 12.1%. In the case of `N/C(Cc1ccc([N+](=O)[O-])cc1)=N\OC(=O)COc1ccc2ccccc2c1`, the inhibition was 4.4%. Next, `CC(=O)Nc1ccc(S(=O)(=O)N2CCC(N(C)CCC(C)C)CC2)cc1`: 19.4%; `O=C(CNS(=O)(=O)c1cccc(C(F)(F)F)c1)Nc1ccccc1F`: -19.7%; `CCOC(=O)c1nc(N)sc1C(=O)OCC`: 4.2%. As for `CN(Cc1ccccc1)Cc1ccccc1F`, the figure is -5%; as for `Cc1cc(N2CCN(Cc3ccc4c(c3)OCO4)CC2)n2ncnc2n1`, -3.2%; as for `CCCNS(=O)(=O)c1ccc2c(c1)CCCN2C(C)=O`, 4.5%.

In the case of `c1ccc(-c2cc(-c3nnc4sc(-c5ccccn5)nn34)[nH]n2)cc1`, the inhibition was -2.3%. On to `Cc1cccc(NC(=O)N(Cc2cc3cc(C)cc(C)c3[nH]c2=O)CC2COCCO2)c1` (stereo unspecified), for which the inhibition is 85.5% (active). Take `CN(C(=O)CSc1nc(C2CC2)nc2ccccc12)c1nc(-c2ccccc2)cs1`: the inhibition was 39.9%. Next, `C=CCn1c(Cn2nnc3ccccc32)nnc1SCC(=O)N/N=C/c1cc(Br)cc(OC)c1O`: 54% (active). `CC1CCCN(c2ccc(C(=O)NCCc3ccccc3)cn2)C1` (stereo unspecified): the inhibition is 80.7% (active).

For `Cc1cc(Cl)c(S(=O)(=O)Nc2ccc3c(c2)OCCO3)cc1OCC(N)=O`, the inhibition is 19.9%. For `O=C(CCN1C(=O)c2ccccc2C1=O)NCCN1CCOCC1`, the inhibition is -18.8%.

For `O=C(Cn1cc(C(=O)c2cccs2)c2ccccc21)NCc1cccs1`, the inhibition is 93.7% (active). In the case of `CCOc1ccccc1C(=O)NCc1ccco1`, the inhibition was -0.6%. As to `Nc1ccc(-c2nnc(-c3ccc(-c4ccccc4)cc3)o2)cc1`, the inhibition was 78.7% (active).

On to `Cc1ccc(S(=O)(=O)N2CC(=O)Nc3ccccc32)cc1C`, for which the inhibition is -50.4%. As for `Cn1c(-c2sc3cc(C(F)(F)F)cnc3c2-c2ccccc2)n[nH]c1=S`, the figure is 51.7% (active); as for `COc1ccc(NC(=O)c2ccc(OC)cc2)cc1`, -13.7%; as for `Cc1cccc(NC(=O)COc2ccccc2C)n1`, 19.4%. Next, `O=S(=O)(c1ccc(Br)cc1)n1ccc2ccccc21`: -2.4%; `CCNc1nc(NCC)nc(N(C)n2cnnc2)n1`: 15.7%; `O=C(Nc1ccccc1)c1nnsc1S(=O)(=O)c1ccc(Cl)cc1`: 74.9% (active). As for `COC(C)(C)[C@]12CC(O)(C(C)C)ON1[C@H]1CCCCC1N2O` (stereo partly specified), the figure is -1.4%; as for `O=C1CC2(CCCCC2)Oc2ccc(OCC(=O)N3CCOCC3)cc21`, 2.2%; as for `CC1(C)C(=O)C2(CCCCC2)C(=O)OC1c1cccs1` (stereo unspecified), -9.3%.

On to `O=C(CSc1nnc(-c2cccs2)n1Cc1ccco1)c1ccc2c(c1)OCO2`, for which the inhibition was 69.4% (active).

`CCN1CCN(C(=O)/C=C\C(=O)O)CC1`: the inhibition is -4.2%.

Take `CCOC(=O)c1oc2ccccc2c1NC(=O)c1cccs1`: the inhibition was 20.2%. For the compound `Cc1ccc(Cn2c(NC(=O)c3ccco3)nc3ccccc32)cc1`, the inhibition is -10.6%. Next, `O=S(=O)(Nc1ccccn1)c1ccc(Oc2ccccc2)cc1`: 81.4% (active); `CCOc1cc2[nH]c(=S)n(CCN3CCCCC3C)c(=O)c2cc1OCC` (stereo unspecified): 17.7%; `COC(=O)CSc1nc(C2CC2)nc2ccccc12`: 48%. As for `COc1cccc(N(CC(=O)Nc2cccc(F)c2)S(C)(=O)=O)c1`, the figure is 45.4%.

Turning to `CCOC(=O)Cc1c(C)nc2c(C#N)c(C)nn2c1C`, the inhibition is -3.2%. Turning to `O=C(CN1CCN(S(=O)(=O)c2ccc(F)cc2)CC1)Nc1ccccc1F`, the inhibition is 40.4%. `CCOCCn1c(C(C)C)nc2ccccc21`: the inhibition is 5.1%. Next, `O=C(NCCc1ccccc1)/C(=C\c1ccc([N+](=O)[O-])cc1)NC(=O)c1ccccc1`: 3.8%; `O=C(CC1Oc2ccccc2NC1=O)NCCCN1CCN(Cc2ccccc2)CC1` (stereo unspecified): -28.8%.

On to `COC(=O)CN(c1cccc(C(C)=O)c1)S(C)(=O)=O`, for which the inhibition was 40.7%. On to `C#CCN(N(C)c1ncc(C(F)(F)F)cc1Cl)S(=O)(=O)c1ccc2ccccc2c1`, for which the inhibition was 48.7%. Next, `COC(=O)c1ccc(C2CC(=O)Nc3cc(OC)c(OC)cc32)cc1` (stereo unspecified): 30.2%; `Cc1nnc(SCC(=O)NCc2ccccc2)s1`: -1%. Consider `Cc1nn(Cc2ccccc2Cl)c(C)c1NC(=O)Cn1nc([N+](=O)[O-])c(Cl)c1C`, for which the inhibition is 11%. Next, `CCOCCc1c(O)nc(SCC(=O)NCc2ccco2)[nH]c1=O`: -8.3%; `COc1cc(C(=O)N(Cc2ccc(N(C)C)cc2)C2CCS(=O)(=O)C2)cc(OC)c1OC` (stereo unspecified): 5.2%; `COc1ccc(OCC(=O)OCC(=O)Nc2ccc(S(=O)(=O)N3CCCCC3)cc2)cc1`: 63.1% (active). Next, `CCN(CC)C(=O)CC1(c2ccccc2OC)CCOC(C(C)C)C1` (stereo unspecified): 17%; `CCOc1ccc(C(=O)NC(C(=O)NCc2ccccn2)C(C)C)cc1` (stereo unspecified): 6.7%. Next, `COc1ccccc1N1CCN(C(=O)Cn2nnc(-c3cccs3)n2)CC1`: 47.2%; `CCN1CC=C2C(C#N)=C(N)C(C#N)(C#N)[C@H](c3ccoc3)[C@H]2C1`: -2.3%.

Take `COc1ccc(NC(=O)Nc2cccc3cccnc23)cc1`: the inhibition is -39.1%. As for `Cc1nc2c(-c3ccc(F)cc3)c(C)nn2c(C)c1CCC(=O)NCc1ccco1`, the figure is 24.9%; as for `COCCn1c(CN(Cc2ccccc2)Cc2ccccc2)nc2c1c(=O)n(C)c(=O)n2C`, 96.4% (active). As for `C/C(=N/NC(=O)c1ccc(NC(=O)c2ccc(F)cc2)cc1)c1ccccc1`, the figure is 3.1%.

For `COc1ccc(NC(=O)c2c(SC)nsc2SC)cc1`, the inhibition was 12.2%. As to `O=C(O)CSCc1nc2ccccc2s1`, the inhibition is -9.7%. As for `CN(Cc1ccccc1)C(=O)CCNC(=O)Cn1cnc2ccccc2c1=O`, the inhibition is 24.9%. Next, `CC1CCCCN1CC(=O)NCc1ccc2c(c1)OCO2` (stereo unspecified): -6.6%; `COC(CNC(=O)Cn1ncc2ccsc2c1=O)OC`: -15.8%.

Values taken from PubChem BioAssay AID777 (Sanford-Burnham Center for Chemical Genomics, 2007).
